According to paper PMC7862700, “An all-to-all approach to the identification of sequence-specific readers for epigenetic DNA modifications on cytosine”:

Columns and labels:
Experiment in all cases: DAPPL (digital affinity profiling via proximity ligation, sequencing); 10 mM Tris-HCl pH 7.5, 50 mM NaCl, 1 mM DTT, 4% glycerol, room temperature, 30 min; GST-TFs on glutathione beads, 16-mer random dsDNA library, 0.1% formaldehyde crosslink after washing; high values mean tight binding
Details in all cases: protein: recombinant; tags: N-terminal GST; dsDNA, one strand shown
[1] = biological target: T1, ERF (Homo sapiens, UniProt P50548 1-548)
T1 sequence: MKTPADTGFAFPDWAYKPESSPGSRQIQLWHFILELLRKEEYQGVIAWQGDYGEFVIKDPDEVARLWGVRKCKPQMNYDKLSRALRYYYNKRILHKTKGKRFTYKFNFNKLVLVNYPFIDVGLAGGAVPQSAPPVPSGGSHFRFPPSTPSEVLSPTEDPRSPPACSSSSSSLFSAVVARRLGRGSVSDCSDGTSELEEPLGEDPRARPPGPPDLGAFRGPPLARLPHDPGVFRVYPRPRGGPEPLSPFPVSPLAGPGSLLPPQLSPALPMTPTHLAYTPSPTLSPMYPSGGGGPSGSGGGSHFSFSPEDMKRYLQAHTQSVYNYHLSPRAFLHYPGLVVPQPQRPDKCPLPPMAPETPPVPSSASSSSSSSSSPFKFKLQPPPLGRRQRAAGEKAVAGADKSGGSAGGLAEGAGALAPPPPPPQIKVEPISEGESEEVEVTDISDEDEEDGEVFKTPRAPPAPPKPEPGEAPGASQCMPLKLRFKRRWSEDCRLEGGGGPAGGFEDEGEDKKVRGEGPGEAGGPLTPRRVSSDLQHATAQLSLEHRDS
Outline: (§1)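 After expression in yeast as GST fusions, human transcription factors were bound to glutathione beads, DNA-barcoded and mixed with a tag-only sample. The pools were incubated with 200 nmole of a 16-mer random double-stranded DNA library in Tris/NaCl/DTT/glycerol buffer (30 min, room temperature), washed and crosslinked with 0.1% formaldehyde. Proximity ligation with BsaI/T4 ligase ran for 1 h at 37 °C, before PCR amplification and sequencing on an Illumina NextSeq500. Binding signal is a hexamer's read frequency for a factor divided by its frequency for the tag-only sample.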

[2] = biological target: T2, ETV3L (Homo sapiens, UniProt Q6ZN32 1-361)
T2 sequence: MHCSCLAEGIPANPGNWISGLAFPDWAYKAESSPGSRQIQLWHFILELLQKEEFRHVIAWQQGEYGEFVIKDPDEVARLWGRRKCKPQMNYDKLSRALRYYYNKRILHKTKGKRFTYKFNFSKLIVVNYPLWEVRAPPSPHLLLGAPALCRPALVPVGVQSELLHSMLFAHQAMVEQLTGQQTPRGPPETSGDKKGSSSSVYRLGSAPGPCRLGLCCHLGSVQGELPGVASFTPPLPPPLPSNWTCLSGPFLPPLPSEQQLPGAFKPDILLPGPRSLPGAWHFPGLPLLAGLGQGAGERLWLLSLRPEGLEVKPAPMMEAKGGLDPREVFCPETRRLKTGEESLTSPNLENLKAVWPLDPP
Outline: as §1

[3] = biological target: T3, ETS2 (Homo sapiens, UniProt P15036 1-469)
T3 sequence: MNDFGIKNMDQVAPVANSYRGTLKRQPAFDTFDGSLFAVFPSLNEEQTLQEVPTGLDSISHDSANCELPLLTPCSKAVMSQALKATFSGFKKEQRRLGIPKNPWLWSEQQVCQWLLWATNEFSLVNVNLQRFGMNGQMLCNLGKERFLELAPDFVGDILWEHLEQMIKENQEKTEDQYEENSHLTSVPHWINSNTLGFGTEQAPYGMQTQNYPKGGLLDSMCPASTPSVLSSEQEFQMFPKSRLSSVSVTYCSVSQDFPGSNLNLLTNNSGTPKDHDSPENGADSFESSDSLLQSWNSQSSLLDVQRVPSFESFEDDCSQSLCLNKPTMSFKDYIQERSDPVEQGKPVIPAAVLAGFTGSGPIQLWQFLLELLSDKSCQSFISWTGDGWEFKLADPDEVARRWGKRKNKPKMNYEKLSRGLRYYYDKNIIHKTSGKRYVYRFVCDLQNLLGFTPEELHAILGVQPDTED
Outline: as §1

[4] = biological target: T4, SPDEF (Homo sapiens, UniProt O95238 1-335)
T4 sequence: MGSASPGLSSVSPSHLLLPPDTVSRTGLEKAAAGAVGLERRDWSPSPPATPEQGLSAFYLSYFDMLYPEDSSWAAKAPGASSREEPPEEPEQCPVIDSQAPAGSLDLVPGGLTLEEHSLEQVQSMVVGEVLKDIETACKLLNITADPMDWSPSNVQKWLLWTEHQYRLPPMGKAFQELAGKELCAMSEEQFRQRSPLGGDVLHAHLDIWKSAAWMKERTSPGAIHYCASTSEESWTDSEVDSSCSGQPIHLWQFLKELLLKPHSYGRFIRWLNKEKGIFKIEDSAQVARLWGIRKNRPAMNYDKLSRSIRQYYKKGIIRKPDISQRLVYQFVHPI
Outline: as §1

[5] = biological target: T5, ETV7 (Homo sapiens, UniProt Q9Y603 1-341)
T5 sequence: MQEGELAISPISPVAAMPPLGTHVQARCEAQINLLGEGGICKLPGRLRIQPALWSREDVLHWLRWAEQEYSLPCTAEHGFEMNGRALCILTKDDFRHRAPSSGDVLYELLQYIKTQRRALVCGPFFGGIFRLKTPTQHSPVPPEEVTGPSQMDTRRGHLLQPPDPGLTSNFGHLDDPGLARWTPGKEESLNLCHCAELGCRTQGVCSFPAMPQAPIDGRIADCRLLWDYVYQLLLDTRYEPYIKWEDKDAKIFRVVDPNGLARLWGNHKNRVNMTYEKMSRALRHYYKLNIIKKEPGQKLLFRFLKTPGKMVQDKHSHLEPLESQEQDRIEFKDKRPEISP
Outline: as §1

[6] = biological target: T6, ELF5 (Homo sapiens, UniProt Q9UKW6-2 1-255)
T6 sequence: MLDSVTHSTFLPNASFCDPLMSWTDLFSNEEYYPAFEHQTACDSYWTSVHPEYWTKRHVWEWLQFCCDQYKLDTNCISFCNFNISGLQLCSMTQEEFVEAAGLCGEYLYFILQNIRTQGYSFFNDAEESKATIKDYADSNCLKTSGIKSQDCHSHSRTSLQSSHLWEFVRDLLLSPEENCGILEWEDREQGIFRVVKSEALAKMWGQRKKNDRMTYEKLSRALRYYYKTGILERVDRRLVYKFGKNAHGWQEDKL
Outline: as §1

[7] = biological target: T7, ETV3 (Homo sapiens, UniProt P41162-2 1-143)
T7 sequence: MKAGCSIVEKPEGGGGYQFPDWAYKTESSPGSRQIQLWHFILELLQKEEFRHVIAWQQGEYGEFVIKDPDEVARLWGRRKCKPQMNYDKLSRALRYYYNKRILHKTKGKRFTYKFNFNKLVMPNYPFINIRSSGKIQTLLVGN
Outline: as §1

[8] = biological target: ETV6 (Homo sapiens, UniProt P41212 1-452)
Sequence of ETV6 (P41212 whole entry): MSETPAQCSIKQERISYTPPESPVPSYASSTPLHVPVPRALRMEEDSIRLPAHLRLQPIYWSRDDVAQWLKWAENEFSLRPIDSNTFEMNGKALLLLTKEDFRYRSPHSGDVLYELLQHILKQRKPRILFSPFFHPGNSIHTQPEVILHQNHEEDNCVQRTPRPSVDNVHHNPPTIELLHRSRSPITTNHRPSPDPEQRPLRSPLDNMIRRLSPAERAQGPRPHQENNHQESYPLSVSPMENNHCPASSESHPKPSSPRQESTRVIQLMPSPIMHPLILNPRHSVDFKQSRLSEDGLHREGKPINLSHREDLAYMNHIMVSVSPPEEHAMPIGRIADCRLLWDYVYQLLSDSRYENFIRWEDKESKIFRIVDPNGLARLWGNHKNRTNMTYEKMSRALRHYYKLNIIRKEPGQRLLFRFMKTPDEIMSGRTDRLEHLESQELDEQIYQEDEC
Outline: as §1

TTTAAC
binding signal [1]: 1.28 fold enrichment (6-mer frequency, TF over GST control)
binding signal [2]: 1.17 fold enrichment (6-mer frequency, TF over GST control)
binding signal [3]: 1.16 fold enrichment (6-mer frequency, TF over GST control)
binding signal [4]: 1.12 fold enrichment (6-mer frequency, TF over GST control)
binding signal [5]: 1.07 fold enrichment (6-mer frequency, TF over GST control)
binding signal [6]: 1.11 fold enrichment (6-mer frequency, TF over GST control)
binding signal [7]: 1.21 fold enrichment (6-mer frequency, TF over GST control)
binding signal [8]: 1.19 fold enrichment (6-mer frequency, TF over GST control)

ATCCAT
binding signal [1]: 1.26 fold enrichment (6-mer frequency, TF over GST control)
binding signal [2]: 1.11 fold enrichment (6-mer frequency, TF over GST control)
binding signal [3]: 1.17 fold enrichment (6-mer frequency, TF over GST control)
binding signal [4]: 1.17 fold enrichment (6-mer frequency, TF over GST control)
binding signal [5]: 1.11 fold enrichment (6-mer frequency, TF over GST control)
binding signal [6]: 1.09 fold enrichment (6-mer frequency, TF over GST control)
binding signal [7]: 1.19 fold enrichment (6-mer frequency, TF over GST control)
binding signal [8]: 1.09 fold enrichment (6-mer frequency, TF over GST control)

CCCAAT
binding signal [1]: 1.18 fold enrichment (6-mer frequency, TF over GST control)
binding signal [2]: 1.27 fold enrichment (6-mer frequency, TF over GST control)
binding signal [3]: 1.22 fold enrichment (6-mer frequency, TF over GST control)
binding signal [4]: 1.29 fold enrichment (6-mer frequency, TF over GST control)
binding signal [5]: 1.15 fold enrichment (6-mer frequency, TF over GST control)
binding signal [6]: 1.23 fold enrichment (6-mer frequency, TF over GST control)
binding signal [7]: 1.18 fold enrichment (6-mer frequency, TF over GST control)
binding signal [8]: 1.28 fold enrichment (6-mer frequency, TF over GST control)

AATTCG
binding signal [1]: 1.38 fold enrichment (6-mer frequency, TF over GST control)
binding signal [2]: 1.38 fold enrichment (6-mer frequency, TF over GST control)
binding signal [3]: 1.23 fold enrichment (6-mer frequency, TF over GST control)
binding signal [4]: 1.25 fold enrichment (6-mer frequency, TF over GST control)
binding signal [5]: 1.32 fold enrichment (6-mer frequency, TF over GST control)
binding signal [6]: 1.2 fold enrichment (6-mer frequency, TF over GST control)
binding signal [7]: 1.29 fold enrichment (6-mer frequency, TF over GST control)
binding signal [8]: 1.24 fold enrichment (6-mer frequency, TF over GST control)

TGAATT
binding signal [1]: 1.14 fold enrichment (6-mer frequency, TF over GST control)
binding signal [2]: 1.17 fold enrichment (6-mer frequency, TF over GST control)
binding signal [3]: 1.16 fold enrichment (6-mer frequency, TF over GST control)
binding signal [4]: 1.11 fold enrichment (6-mer frequency, TF over GST control)
binding signal [5]: 1.21 fold enrichment (6-mer frequency, TF over GST control)
binding signal [6]: 1.13 fold enrichment (6-mer frequency, TF over GST control)
binding signal [7]: 1.16 fold enrichment (6-mer frequency, TF over GST control)
binding signal [8]: 1.03 fold enrichment (6-mer frequency, TF over GST control)

CGTTCG
binding signal [1]: 1.52 fold enrichment (6-mer frequency, TF over GST control)
binding signal [2]: 1.16 fold enrichment (6-mer frequency, TF over GST control)
binding signal [3]: 1.25 fold enrichment (6-mer frequency, TF over GST control)
binding signal [4]: 1.04 fold enrichment (6-mer frequency, TF over GST control)
binding signal [5]: 1.24 fold enrichment (6-mer frequency, TF over GST control)
binding signal [6]: 1.26 fold enrichment (6-mer frequency, TF over GST control)
binding signal [7]: 1.19 fold enrichment (6-mer frequency, TF over GST control)
binding signal [8]: 1.29 fold enrichment (6-mer frequency, TF over GST control)

TCTTAG
binding signal [1]: 1.21 fold enrichment (6-mer frequency, TF over GST control)
binding signal [2]: 1.35 fold enrichment (6-mer frequency, TF over GST control)
binding signal [3]: 1.13 fold enrichment (6-mer frequency, TF over GST control)
binding signal [4]: 1.24 fold enrichment (6-mer frequency, TF over GST control)
binding signal [5]: 1.18 fold enrichment (6-mer frequency, TF over GST control)
binding signal [6]: 1.21 fold enrichment (6-mer frequency, TF over GST control)
binding signal [7]: 1.2 fold enrichment (6-mer frequency, TF over GST control)
binding signal [8]: 1.19 fold enrichment (6-mer frequency, TF over GST control)

TCATCC
binding signal [1]: 1.2 fold enrichment (6-mer frequency, TF over GST control)
binding signal [2]: 1.42 fold enrichment (6-mer frequency, TF over GST control)
binding signal [3]: 1.35 fold enrichment (6-mer frequency, TF over GST control)
binding signal [4]: 1.85 fold enrichment (6-mer frequency, TF over GST control)
binding signal [5]: 1.24 fold enrichment (6-mer frequency, TF over GST control)
binding signal [6]: 1.6 fold enrichment (6-mer frequency, TF over GST control)
binding signal [7]: 1.55 fold enrichment (6-mer frequency, TF over GST control)
binding signal [8]: 1.38 fold enrichment (6-mer frequency, TF over GST control)
